Assay outcomes (PubChem)
MITF act – activators of MITF-driven TRPM1 promoter activity in SK-MEL-5 cells; SK-MEL-5 TRPM1-promoter luciferase, 24 h; % of positive control, neutral wells = 0; activation, % at 12.5 µM; actives 0.75% (n = 300,000); AID 588334;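 active = mean activation of at least 80% with every replicate also reaching 80%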
Wnt bcat act – activates Wnt/beta-catenin signaling in a reporter cell assay; activation, % at 9.35 µM; activator, plate reader; AID 743398; actives 1.2% (n = 300,000); in the data active = activation above about 30%, passing the limit was not always enough
esBAF inh – SWI/SNF esBAF complex inhibition. actives 2% (n = 350,000). reporter increase, % at 12.5 µM. mouse ES cells, Bmi1-luciferase knock-in reporter, 24 h; 100% = twice the neutral-well signal; in the data active = activation above about 40%;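 note: a rise in the Bmi1 reporter signal indicates esBAF inhibition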
LMP1 NFkB inh – inhibitors of Epstein-Barr LMP1-induced NF-kappaB reporter | inhibition, % at 12.5 µM | LMP1-induced NF-kappaB luciferase reporter cells, luminescence | AID 504558 | actives 0.69% (n = 350,000); in the data active = inhibition above about 41%
Statin myotox sup – protects C2C12 myotubes from simvastatin toxicity | AID 602340 | ATP luminescence, 48 h; scaled: DMSO 0, geranylgeraniol control 100 | rescue of ATP level, % at 7.49 µM | actives 0.78% (n = 330,000);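 active = mean ATP rescue above about 67%, or every replicate alone reaching that limit, limit read from the data, passing the limit was not always enough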;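 note: myotubes were challenged with 10 µM simvastatin during compound exposure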
MITF TRPM1 inh – MITF TRPM1 promoter inhibition in SK-MEL-5 cells | SK-MEL-5 TRPM1 promoter luciferase, 24 h | inhibition, % at 12.5 µM | actives 0.83% (n = 330,000) | AID 488899;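 active = mean inhibition across replicates of 60% or more, whatever share of single replicates reaches that level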
Large screens that a line does not name were inactive. A selection: hits, their analogues and other compounds. The true share with any hit is near 4%.

CN1CCOCCOCCOCCN(C)C1=S	none (no result: esBAF inh, Statin myotox sup)
CCN(CC)S(=O)(=O)c1ccc(NS(=O)(=O)c2cccc(C)c2)cc1	Wnt bcat act 39
CN1CCN(CCOc2ccc(Cc3ccccc3)cc2)CC1	LMP1 NFkB inh 48 (no result: MITF act)
COc1ccc(Cn2cc3c(-c4ccc(F)cc4)nnc-3c3cc(OC)c(OC)cc32)cc1	LMP1 NFkB inh 69.2, MITF TRPM1 inh 83.3
Cc1c(NC(=O)C(C)OC(=O)COc2cccc3c2OC(C)(C)C3)c(=O)n(-c2ccccc2)n1C (stereo not drawn)	Statin myotox sup 114
O=C(O)[C@@H]1[C@H]2C[C@H]3c4[nH]c5ccccc5c4CCN3C[C@@H]2CC[C@@H]1O	LMP1 NFkB inh 65
Cc1ccc(CNc2nc3ccccc3n2C)cc1	none (no result: MITF act)
COC(=O)C1CCN(C(=O)/C=C/c2ccc(OC)cc2)CC1	Wnt bcat act 56.7
O=S(=O)(Cc1ccccc1)N1CCCCCC1	none (no result: Wnt bcat act)
Cc1cccc(NC(=O)Nc2ccc(C#N)cc2)n1	none
Cc1ccc(C)c(Nc2cc(C(=O)NCc3cccnc3)c3ccccc3n2)c1	none
C[n+]1c2n(c3ccccc31)N=C(c1ccccc1)CS2	none
Cc1ccn2c(Nc3ccccc3C)c(-c3ccccn3)nc2c1	none
CCCCN1C2CCCC1CC(NC(=O)C1CCCCC1)C2 (stereo not drawn)	LMP1 NFkB inh 51 (no result: MITF act)
CC(NC(=O)c1sc2ccccc2c1Cl)C1CCCO1 (stereo not drawn)	MITF act 126.5 (no result: esBAF inh, Statin myotox sup)
C[C@H](CO)N1C[C@H](C)[C@H](CN(C)C(=O)Nc2ccc3c(c2)OCO3)Oc2ncc(/C=C/c3ccccc3)cc2C1=O	none (no result: MITF act, Wnt bcat act, LMP1 NFkB inh, MITF TRPM1 inh)
Cn1nnnc1Sc1ncnc2scc(-c3cccc(Br)c3)c12	LMP1 NFkB inh 78, MITF TRPM1 inh 84
Cc1cc(C(=O)N2CCCC(N3CCN(c4cccc(Cl)c4)CC3)C2)n(C)n1 (stereo not drawn)	none
CC(C)(C)N1C(=O)c2ccc(C(=O)Nc3nccs3)cc2C1=O	MITF act 139.8, esBAF inh 54.4 (no result: Wnt bcat act)
CN(C)CCCN(C(=O)CCc1ccccc1)c1nc2ccc(Br)cc2s1	MITF TRPM1 inh 87.3
CC(=Cc1ccccc1)C(=O)c1ccccc1	none (no result: MITF act, MITF TRPM1 inh)
